The list is not random: actives were taken first. Their share in the collection is about 2.9%.
p53 reactivator: restores transcriptional activity of mutant p53; H1299 p53-A138V BP100-luciferase reporter, luminescence, 24 h; Potency, µM (top dose mostly 92.2 µM), for the others: at the top dose activity change, positive = activation, most hits filed as activators; actives 0.063% (n = 320,000); AID 504706; note: potency is the fitted concentration of half-maximal effect; % of control where 0% means no effect; nearly all actives have a fitted effect of over 45% in size
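p53-null H1299 cells stably carrying temperature-sensitive p53-A138V and a BP100-luciferase reporter were pinned with compounds (4-point, 1:5 series) and held 24 hrs at 37 deg C. Luminescence was read 10 min after detection reagent.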
HEK293 tox: cytotoxic in the GLP-1 receptor inverse agonist counter-screen. HEK293 cAMP-luciferase reporter cells, luminescence, 24 h. Potency, µM (series often up to 38.3 µM), without a hit: at the top dose activity change, negative = inhibition, hits mostly inhibitors. actives 0.13% (n = 410,000);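 note: loss of luciferase light is scored as toxicity; potency is the fitted concentration of half-maximal effect; % is set by controls: 0 for no effect and ±100 for the full control effect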
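Step one: seed cells (200 cells/uL, DMEM with 10% Nu serum, 1% pen-strep). Step two: 12-hour incubation at 37 deg C. Step three: pin 23 nL compound, incubate 24 hr. Step four: add luciferase reagent, read luminescence 12 min later.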
GLP-1R inv ag: acts as inverse agonist at human GLP-1 receptor | P43220 | HEK293 GLP-1R CRE-luciferase, luminescence, 24 h; GLP-1R form is constitutively active | Potency, µM (top dose mostly 38.3 µM), for the others: at the top dose activity change, negative = inhibition, usual class: inhibitors | actives 1.6% (n = 410,000); note: potency is the fitted concentration of half-maximal effect; % is set by controls: 0 for no effect and ±100 for the full control effect; nearly all actives have a fitted effect of over 55% in size
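Cells are plated, allowed 12 hours at 37 deg C, then treated with compounds for 24 hr before luciferase detection reagent is added and luminescence is read after 12 min at room temperature. The HEK293 line carries constitutively active GLP-1R with a cAMP-responsive reporter.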
LDHA block: inhibitors of human lactate dehydrogenase A. P00338. purified LDHA, NADH/diaphorase-resazurin fluorescence; hits give low values. activity change, % (values are at about 110 or 230 µM). actives 0.15% (n = 480,000); in the data active = activity change below about -30%; inconclusive = mostly about -25% to -30%;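 note: plate controls were DMSO wells for no effect and wells without enzyme for full effect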
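Remaining NADH was detected by diaphorase (0.133 mg/mL) converting 37 µM resazurin to fluorescent resorufin, read at 0 and 20 minutes. The preceding 5-minute room-temperature reaction used 2 nM LDHA, 0.2 mM sodium pyruvate and 0.06 mM NADH at pH 7.4.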
ClpP mod: qHTS Assay for Activators of ClpP. ATP-dependent Clp protease proteolytic subunit (Bacillus subtilis (strain 168)), P80244. purified B. subtilis ClpP, FRET peptide cleavage, 20 min. Potency, µM (titrated, usually from 57.5 µM), for inactives: at the top dose activity change, negative = active. actives 1.9% (n = 340,000); active = well fitted falling curve with a large enough effect; inconclusive = small, poorly fitted or top-dose-only effect; inactive = no such curve, though single readings can be large or run the other way; note: potency is the fitted concentration of half-maximal effect; the source files actives as falling curves though it sought activators and does not explain the sign; nearly all actives have a fitted effect of over 65% in size
Target sequence (P80244 whole entry, looked up): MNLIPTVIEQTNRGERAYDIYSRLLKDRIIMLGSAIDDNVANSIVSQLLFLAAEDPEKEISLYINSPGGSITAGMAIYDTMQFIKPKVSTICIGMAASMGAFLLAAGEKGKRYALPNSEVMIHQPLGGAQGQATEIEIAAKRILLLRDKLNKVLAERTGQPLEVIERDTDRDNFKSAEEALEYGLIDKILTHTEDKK
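Purified B. subtilis ClpP, 10 microg/mL final in Tris/HCl pH8 with KCl, BSA, glycerol and Tween-20, cleaved an Abz/nitrotyrosine-quenched decapeptide. Fluorescence (ex 320, em 430) was read at 0 and 20 min at room temperature. Delta was normalized to 5.8 microM ADEP and DMSO/no-enzyme controls.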
GLP-1R agonist: activates the human GLP-1 receptor; P43220; HEK293 GLP-1R CRE-luciferase, luminescence, 4-6 h; cells express a hypersensitive GLP-1R form; Potency, µM (series often up to 45.6 µM), for inactives: at the highest dose activation, most hits filed as activators; actives 0.007% (n = 380,000); note: potency is the fitted concentration of half-maximal effect; % of control where 0% means no effect
* hit, by the source's call; [ ] = remark or other dose. Unless noted, calls come from the whole dose curve; as a rule, active = well fitted curve in the direction sought with a large enough effect; inconclusive = small, poorly fitted or top-dose-only effect, or another doubt; inactive = no such curve, though single readings can be large; an effect the other way counts as inactive or inconclusive.

For O=C(NC1(Cc2ccccc2)CCN(CCCc2ccccc2)C1=O)c1ccccc1 (configuration not stated) the results were p53 reactivator -7%, HEK293 tox -16%, GLP-1R inv ag 11µM*, LDHA block 2, ClpP mod 0% and GLP-1R agonist 7%.
For COc1ccc2[nH]c3c(=O)n(CCN4CCOCC4)cnc3c2c1 the results were p53 reactivator 9%, HEK293 tox -9%, GLP-1R inv ag 53%, LDHA block 2 and GLP-1R agonist 4%.
`Cc1cc2nc(-c3cccnc3SCC(=O)NCc3ccco3)[nH]c2cc1C` gave p53 reactivator inconclusive, HEK293 tox 5%, GLP-1R inv ag -21%, LDHA block -1, ClpP mod 16µM* and GLP-1R agonist -4%.
Screening COc1cc(C(=O)NNC(=O)NC2CCCCC2)cc(OC)c1OC returned p53 reactivator 2%, HEK293 tox 17%, GLP-1R inv ag 0%, LDHA block -6, ClpP mod -1% and GLP-1R agonist 5%.
For O=C1C(C=NCCCN2CCOCC2)=C(O)c2ccccc21 the results were p53 reactivator 11%, HEK293 tox -8%, GLP-1R inv ag 1%, LDHA block 0, ClpP mod 0% and GLP-1R agonist 3%.
Screening CCN(CC)S(=O)(=O)c1ccc2[nH]cc(C(=O)NCCCN3CCCCC3C)c(=O)c2c1 (configuration not stated) returned p53 reactivator 2%, HEK293 tox 17%, GLP-1R inv ag 0%, LDHA block 5, ClpP mod 22µM* and GLP-1R agonist -7%.
For O=C(N/N=C/c1cccc([N+](=O)[O-])c1)c1cc2ccccc2o1 the results were p53 reactivator 1%, HEK293 tox -4%, GLP-1R inv ag 27%, LDHA block -11 and GLP-1R agonist 5%.
Screening CCOc1ccc(CCNC(=O)c2nn(C)c3c2CSc2ccccc2-3)cc1 returned HEK293 tox 3%, GLP-1R inv ag 10µM*, LDHA block -6 and ClpP mod 0%.
COc1ccc(NC(=O)c2cnn(-c3ccccc3)c2C)cc1 was read as HEK293 tox -17%, GLP-1R inv ag 7.9µM*, LDHA block 0, ClpP mod -1% and GLP-1R agonist 2%.
For CN(C)CCCNc1nc(-c2ccccc2)c2c(c1C#N)CC(C)(C)OC2 the results were p53 reactivator 0%, HEK293 tox -11%, GLP-1R inv ag inconclusive, LDHA block 1, ClpP mod 4% and GLP-1R agonist 9%.
`CCn1nc(C)c2c(-c3ccccc3)cc(=O)n(C(C)C(=O)Nc3cc(C)ccc3C)c21` (configuration not stated) gave HEK293 tox 26%, GLP-1R inv ag 12%, LDHA block -8 and ClpP mod -13%.
Screening COC(=O)COc1ccc2occ(C(C)=O)c2c1 returned p53 reactivator 1%, HEK293 tox -12%, GLP-1R inv ag 0%, LDHA block 4, ClpP mod -6% and GLP-1R agonist -2%.
`Cc1cc(C)c(C)c(S(=O)(=O)N2CCSCC2)c1C` gave HEK293 tox 0%, GLP-1R inv ag 10µM*, LDHA block -6, ClpP mod -1% and GLP-1R agonist -3%.
`CC(C)(C)c1csc(NC(=O)CCc2ccccc2)n1` gave p53 reactivator 32µM*, HEK293 tox 1%, GLP-1R inv ag inconclusive, LDHA block -5, ClpP mod 1% and GLP-1R agonist 14%.
